Source: PubChem BioAssay
Shown are actives, neighbours in structure and some others; about 2.1% of the full set was active somewhere.
CF NFkB inh = inhibitors of PAF-induced NF-kB signaling, primary screen, cell-based, GFP fluorescence, uHTS. KKLEB NF-kB-GFP reporter, GFP fluorescence overnight. inhibition, % at 5 µM. actives 0.86% (n = 360,000). AID 588850, 2011;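 active means at least 50% inhibition at 5 µM, scaled per plate between neutral and stimulator controls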;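 further: PAF is a Pseudomonas aeruginosa culture filtrate used as stimulus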
EWS-Fli block = EWS/Fli-driven NR0B1 reporter inhibitors, primary screen, A673 cells, NR0B1 luciferase, luminescence, MLPCN library. viability-normalised. AID 651661, 2012. inhibition, % at 12.6 µM. actives 0.67% (n = 350,000);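 active means mean inhibition of at least 50% after viability correction, with every replicate also passing that limit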;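 further: firefly luciferase signal divided by Alamar Blue viability fluorescence both relative to DMSO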
KKLEB tox = cytotoxicity in KKLEB CF airway cells, primary screen, cytotoxicity control for CF NF-kB inhibitor project, cell-based, uHTS, fluorescence assay plates. KKLEB CF airway cells viability, ATPlite luminescence, overnight; hits give low values; cells stimulated with P. aeruginosa culture filtrate. activity change (cytotoxicity), % at 5 µM. actives 0.36% (n = 360,000). AID 602141, 2011;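 active means corrected activity change at or below -50% at 5 µM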
PAX8 reporter = inhibitors of PAX8-driven TPO luciferase reporter, primary screen, RMG-I cells, single concentration. AID 652154, 2013. SteadyGlo, 24 h. inhibition, % at 12.6 µM. actives 1.2% (n = 360,000);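 active means mean replicate inhibition at least 60% with every replicate also reaching 60%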;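 further: luciferase light reporting Pax8 driven TPO promoter activity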
HIF-2a block = HIF-2a reporter inhibitors, primary screen, luminescence, 786-0 RCC cells; inhibition, % at 18.8 µM; actives 0.72% (n = 360,000); 786-0 RCC cells HIF-2a reporter, luciferase luminescence, overnight;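 active means inhibition of the luminescence signal of 40% or more relative to plate controls, in a single-dose primary screen at 18.75 µM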
A number is an active result; n = inactive; x = no result shown.

SMILES | CF NFkB inh | EWS-Fli block | KKLEB tox | PAX8 reporter | HIF-2a block
N#C/C(=C\c1ccc(OCc2ccc(C(=O)O)cc2)cc1)C(=O)N1CCOCC1 | n | 81 | n | 87 | n
Cc1cc(C(=O)Nc2ccc3c(c2)C(=O)N(C)[C@H]2CC[C@@H](CC(=O)NCc4ccc(-c5ccccc5)cc4)O[C@@H]2CO3)no1 | x | n | x | 65 | x
Cc1ccc(S(=O)(=O)Nc2ccc(O)c(Sc3ncn[nH]3)c2)cc1 | n | n | n | n | n
CCCNC(=O)[C@@H]1[C@@H](CO)[C@@H]2Cn3c(ccc(-c4ccccc4OC)c3=O)[C@@H]2N1C(=O)CC | x | n | x | n | x
COc1cc2ccnc(C=O)c2cc1OC | 86 | x | n | x | n
O=C(C(=O)c1cc(Br)ccc1O)c1cc(Br)ccc1O | 60 | n | n | n | n
COc1ccc2c3c([nH]c2c1)[C@@H](CO)N(C(=O)C1CCC1)CC31CCN(C(=O)c2ccccn2)CC1 | x | n | x | n | x
CCCCCCOc1ccc(/C(N)=N/O)cc1 | n | x | n | x | n
Cc1ccc(S(=O)(=O)N(C)C[C@H]2OCCCC[C@@H](C)Oc3ccc(NS(=O)(=O)c4ccc(Cl)cc4)cc3C(=O)N([C@@H](C)CO)C[C@H]2C)cc1 | x | n | x | 73 | x
COc1cccc(-c2ccc3c(c2)[C@@H]2[C@@H](CCN2C(=O)c2ccccc2F)[C@@H](CO)N3C)c1 | x | n | x | n | x
Cc1nnc(N2CCCC(C(=O)NCc3cccc(F)c3)C2)c2nn(-c3ccccc3)c(C)c12 (stereo unspecified) | n | x | n | 65.1 | n
COc1ccc(-n2nc([N+](=O)[O-])c(=NCc3cccnc3)n2O)cc1 | n | n | n | 146 | n
CCC(=O)N1[C@@H]2c3cccc(=O)n3C[C@@H]2[C@@H](CO)[C@@H]1C(=O)N[C@@H](C)c1ccccc1 | x | n | x | x | x
O=C1Cc2ccccc2Sc2ccc(O)cc21 | n | n | n | n | n
Cc1ccccc1CNC(=O)C1CCCN(c2nnc(C)c3c(C)n(-c4ccccc4)nc23)C1 (stereo unspecified) | n | n | n | 94.6 | n
CC(C)c1ccc(S(=O)(=O)/N=C2/C=C(Sc3ncn[nH]3)C(=O)c3ccccc32)cc1 | 84 | x | n | x | 49
Cc1cc(NC(=O)NC(=O)c2ccccc2NC(=O)CN)ccc1Oc1ncc(Br)cn1 | n | n | n | n | n
Cc1ccc(S(=O)(=O)N[C@@H]2C=C[C@@H](CC(=O)N3CCC(Cc4ccccc4)CC3)O[C@@H]2CO)cc1 | x | n | x | 90 | x
Cc1ccc(S(=O)(=O)Nc2ccc3c(c2)C(=O)N([C@@H](C)CO)C[C@H](C)[C@@H](CN(C)Cc2ccc(Cl)c(Cl)c2)OCCCC[C@@H](C)O3)cc1 | x | n | x | 103.2 | x
O=[N+]([O-])c1ccc(/C=N/n2c(CO)nc3ccccc32)s1 | n | x | n | n | n
N/C(=N\OC(=O)c1ccccc1Cl)c1ccncc1 | n | n | n | n | n
COc1ccc2[nH]c(C)cc(=O)c2c1 | n | x | n | x | n
C[C@@H]1CCCCO[C@@H](CN(C)Cc2ccc3c(c2)OCO3)[C@@H](C)CN([C@H](C)CO)C(=O)c2cc(NC(=O)Nc3ccc(F)cc3)ccc2O1 | x | n | x | n | x
CCOC(=O)N1CCN(S(=O)(=O)c2ccc(C(=O)NNc3nc4c(C)cccc4s3)cc2)CC1 | n | n | n | 81 | n
COc1ccc(NC(=O)Nc2ccc3c(c2)C(=O)N([C@@H](C)CO)C[C@@H](C)[C@@H](CN(C)Cc2ccc(C(F)(F)F)cc2)O3)cc1 | x | n | x | 105 | x
SMILES | CF NFkB inh | EWS-Fli block | KKLEB tox | PAX8 reporter | HIF-2a block
O=C1c2ccccc2C(=O)N1c1ccccc1 | n | n | n | x | n
COc1ccc(CN(C)C[C@H]2Oc3ccc(NC(=O)Nc4ccc(C(F)(F)F)cc4)cc3C(=O)N([C@@H](C)CO)C[C@@H]2C)cc1 | x | n | x | x | x
C[C@H](CO)N1C[C@H](C)[C@@H](CN(C)C)Oc2cc(-c3cccc(C(=O)N(C)C)c3)ccc2S1(=O)=O | x | n | x | n | x
COc1cc(N(C(=O)Cc2cccs2)C(C(=O)NC2CCCCC2)c2ccc(C)cc2)ccc1-n1cnnn1 (stereo unspecified) | 66.8 | x | -56.4 | n | n
CC(C)NC(=O)N(C)C[C@H]1Oc2ccc(NC(=O)Nc3ccc(F)cc3)cc2CC(=O)N([C@@H](C)CO)C[C@@H]1C | x | n | x | n | x
Cc1ccc(/C=N/NC(=O)c2ccncc2)o1 | n | n | n | 83.8 | n
CN=c1sc2c(n1C)C(=O)c1ccccc1C2=O | 82.5 | n | -67.2 | n | n
C[C@H]1CN([C@@H](C)CO)S(=O)(=O)c2ccc(C#Cc3ccc(F)cc3)cc2O[C@@H]1CN(C)C(=O)NC1CCCCC1 | x | n | x | 91 | x
Cc1ccc(-c2ccc([C@H]3[C@@H](CO)N4CCCCN(C(=O)Nc5cccc(F)c5)C[C@H]34)cc2)cc1 | x | n | x | 108 | x
COc1ccc2c3c(n(C)c2c1)[C@H](CO)N(C(=O)CC1CC1)CC31CCN(C(=O)CC2CC2)CC1 | x | n | x | x | x
Cc1ccccc1-c1ccc2c(c1)O[C@H](CN(C)C(=O)Nc1ccc(C(F)(F)F)cc1)[C@H](C)CN([C@@H](C)CO)S2(=O)=O | x | n | x | 76.8 | x
N#Cc1c(N)[nH]c2ccc(Sc3ccccc3)cc12 | n | 61 | n | n | n
COc1ccc(NC(=O)Nc2ccc3c(c2)C(=O)N([C@@H](C)CO)C[C@@H](C)[C@@H](CN(C)Cc2ccc(C(F)(F)F)cc2)OCCCC[C@@H](C)O3)cc1 | x | n | x | 84 | x
C[C@@H]1CCCCO[C@@H](CN(C)Cc2ccc(Cl)c(Cl)c2)[C@@H](C)CN([C@@H](C)CO)C(=O)c2cc(NS(=O)(=O)c3ccc(Cl)cc3)ccc2O1 | x | n | x | n | x
CCOc1cc(/C=C2\CCC/C(=C\c3cc(Cl)c(O)c(OCC)c3)C2=O)cc(Cl)c1O | 52 | x | -50 | x | 89
Cc1ccc(NC(=O)c2cc(S(=O)(=O)NCC3CCCO3)ccc2F)cc1 (stereo unspecified) | n | n | n | n | n
CC1CCCN(S(=O)(=O)c2ccc(C(=O)Nc3ccccc3-c3nc4ccccc4[nH]3)cc2)C1 (stereo unspecified) | 68 | x | -55 | x | n
COc1ccc(-c2nn(-c3ccccc3)cc2/C=C/C(=O)OCC(=O)Nc2ccccc2C#N)cc1 | 66.6 | n | -70.1 | n | n
C[C@H](O)C#Cc1cnc2c(c1)C(=O)N([C@H](C)CO)C[C@@H](C)[C@@H](CN(C)Cc1ccc(-c3ccccc3)cc1)O2 | n | n | n | 65 | n
C[C@@H]1CN([C@H](C)CO)C(=O)Cc2cc(NC(=O)Cc3cn(C)c4ccccc34)ccc2O[C@@H]1CN(C)Cc1ccc(-c2ccccc2)cc1 | x | n | x | x | x
COc1ccc2c3c(n(C)c2c1)[C@@H](CO)N(Cc1ccccc1)CC31CCN(C(=O)C2CC2)CC1 | x | n | x | x | x
Cc1ccccc1Cn1cnc2ccccc2c1=O | n | n | n | 160.1 | n
